# The full list was thinned out, with the strongest signals kept by preference.
# B1: MPA (Maclura pomifera), P18674 (protein)
# chain: GVTFDDGAYTGIREINFEYNSETAIGGLRVTYDLNGMPFVAEDHKSFITGFKPVKISLEFPSEYIVEVSGYVGKVEGYTVIRSLTFKTNKQTYGPYGVTNGTPFSLPIENGLIVGFKGSIGYWLDYFSIYLSL
# What was measured:
# Experiment in all cases: glycan array binding signal (z-score within array); higher = stronger binding
# Conditions in all cases: glycan notation: IUPAC condensed, linker removed
# [1] = target: Fuc(a1-2)Gal(b1-4)GlcNAc(b1-3)[Fuc(a1-2)Gal(b1-4)GlcNAc(b1-6)]GalNAc
# Procedure, shortened: (§1)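 Glycan array binding is given as a within-array Z-score, which can be read as non-binding when negative. The arrays, 3228 of them, came from the Consortium for Functional Glycomics database and were retained only where the protein sequence was available. Z-scores were averaged across arrays of the same protein sequence at different concentrations or buffers and across linkers.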
# [2] = target: Fuc(a1-2)Gal6S(b1-3)GlcNAc
# Procedure, shortened: as §1
# [3] = target: Fuc(a1-2)[GalNAc(a1-3)]Gal(b1-3)GlcNAc(b1-2)Man(a1-3)[Fuc(a1-2)[GalNAc(a1-3)]Gal(b1-3)GlcNAc(b1-2)Man(a1-6)]Man(b1-4)GlcNAc(b1-4)[Fuc(a1-6)]GlcNAc
# Procedure, shortened: as §1
# [4] = target: Fuc(a1-2)[GalNAc(a1-3)]Gal(b1-4)GlcNAc
# Procedure, shortened: as §1
# [5] = target: Fuc(a1-3)GlcNAc
# Procedure, shortened: as §1
# [6] = target: Fuc(a1-3)[Gal(b1-4)]GlcNAc(b1-3)Gal(b1-4)[Fuc(a1-3)]GlcNAc
# Procedure, shortened: as §1
# [7] = target: Fuc(a1-3)[Gal(b1-4)]GlcNAc6S
# Procedure, shortened: as §1
# [8] = target: Gal(a1-3)[Gal(a1-4)]Gal(b1-4)GlcNAc
# Procedure, shortened: as §1
# [9] = target: Gal(b1-3)Gal
# Procedure, shortened: as §1
# [10] = target: Gal(b1-3)GlcNAc
# Procedure, shortened: as §1
# [11] = target: Gal(b1-3)GlcNAc(b1-2)Man(a1-3)[Gal(b1-3)GlcNAc(b1-2)Man(a1-6)]Man(b1-4)GlcNAc(b1-4)[Fuc(a1-6)]GlcNAc
# Procedure, shortened: as §1
# [12] = target: Gal(b1-3)GlcNAc(b1-3)Gal(b1-4)Glc
# Procedure, shortened: as §1
# [13] = target: Gal(b1-3)GlcNAc(b1-6)GalNAc
# Procedure, shortened: as §1
# [14] = target: Gal(b1-3)GlcNAc(b1-6)[Gal(b1-3)]GalNAc
# Procedure, shortened: as §1
# [15] = target: Gal(b1-3)[GlcNAc(b1-6)]GalNAc
# Procedure, shortened: as §1
# [16] = target: Gal(b1-4)GlcNAc(b1-2)Man(a1-3)[Gal(b1-4)GlcNAc(b1-2)Man(a1-6)][GlcNAc(b1-4)]Man(b1-4)GlcNAc(b1-4)[Fuc(a1-6)]GlcNAc
# Procedure, shortened: as §1
# [17] = target: Gal(b1-4)GlcNAc(b1-2)[Gal(b1-4)GlcNAc(b1-4)]Man(a1-3)[Gal(b1-4)GlcNAc(b1-2)Man(a1-6)]Man(b1-4)GlcNAc(b1-4)GlcNAc
# Procedure, shortened: as §1
# [18] = target: Gal(b1-4)GlcNAc(b1-3)Gal(b1-4)GlcNAc(b1-2)Man(a1-3)[Gal(b1-4)GlcNAc(b1-3)Gal(b1-4)GlcNAc(b1-2)Man(a1-6)]Man(b1-4)GlcNAc(b1-4)GlcNAc
# Procedure, shortened: as §1
# [19] = target: Gal(b1-4)GlcNAc(b1-3)Gal(b1-4)GlcNAc(b1-3)Gal(b1-4)GlcNAc(b1-2)Man(a1-3)[Gal(b1-4)GlcNAc(b1-3)Gal(b1-4)GlcNAc(b1-3)Gal(b1-4)GlcNAc(b1-2)Man(a1-6)]Man(b1-4)GlcNAc(b1-4)GlcNAc
# Procedure, shortened: as §1
# [20] = target: Gal(b1-4)GlcNAc(b1-3)Gal(b1-4)GlcNAc(b1-3)Gal(b1-4)GlcNAc(b1-2)[Gal(b1-4)GlcNAc(b1-3)Gal(b1-4)GlcNAc(b1-3)Gal(b1-4)GlcNAc(b1-6)]Man(a1-6)[Gal(b1-4)GlcNAc(b1-3)Gal(b1-4)GlcNAc(b1-3)Gal(b1-4)GlcNAc(b1-2)Man(a1-3)]Man(b1-4)GlcNAc(b1-4)[Fuc(a1-6)]GlcNAc
# Procedure, shortened: as §1
# [21] = target: Gal(b1-4)GlcNAc(b1-3)Gal(b1-4)GlcNAc(b1-3)Gal(b1-4)GlcNAc(b1-3)Gal(b1-4)GlcNAc(b1-2)Man(a1-3)[Gal(b1-4)GlcNAc(b1-3)Gal(b1-4)GlcNAc(b1-3)Gal(b1-4)GlcNAc(b1-3)Gal(b1-4)GlcNAc(b1-2)Man(a1-6)]Man(b1-4)GlcNAc(b1-4)[Fuc(a1-6)]GlcNAc
# Procedure, shortened: as §1
# [22] = target: Gal(b1-4)GlcNAc(b1-3)Gal(b1-4)GlcNAc(b1-3)[Gal(b1-4)GlcNAc(b1-3)Gal(b1-4)GlcNAc(b1-6)]GalNAc
# Procedure, shortened: as §1
# [23] = target: Gal(b1-4)GlcNAc(b1-3)Gal(b1-4)GlcNAc(b1-6)[Gal(b1-3)]GalNAc
# Procedure, shortened: as §1
# [24] = target: Gal(b1-4)GlcNAc(b1-3)[GlcNAc(b1-6)]Gal(b1-4)GlcNAc
# Procedure, shortened: as §1
# [25] = target: Gal3S(b1-4)[Fuc(a1-3)]GlcNAc6S
# Procedure, shortened: as §1
binder,measurement,setting,value
B1,glycan array binding signal (z-score),[1],-0.236
same,glycan array binding signal (z-score),[2],-0.247
same,glycan array binding signal (z-score),[3],-0.363
same,glycan array binding signal (z-score),[4],-0.227
same,glycan array binding signal (z-score),[5],-0.164
same,glycan array binding signal (z-score),[6],-0.148
same,glycan array binding signal (z-score),[7],0.042
same,glycan array binding signal (z-score),[8],-0.119
same,glycan array binding signal (z-score),[9],-0.079
same,glycan array binding signal (z-score),[10],-0.201
same,glycan array binding signal (z-score),[11],-0.074
same,glycan array binding signal (z-score),[12],-0.157
same,glycan array binding signal (z-score),[13],-0.363
same,glycan array binding signal (z-score),[14],-0.291
same,glycan array binding signal (z-score),[15],-0.112
same,glycan array binding signal (z-score),[16],-0.26
same,glycan array binding signal (z-score),[17],-0.046
same,glycan array binding signal (z-score),[18],3.21
same,glycan array binding signal (z-score),[19],8.11
same,glycan array binding signal (z-score),[20],2.44
same,glycan array binding signal (z-score),[21],4.26
same,glycan array binding signal (z-score),[22],4
same,glycan array binding signal (z-score),[23],2.93
same,glycan array binding signal (z-score),[24],-0.172
same,glycan array binding signal (z-score),[25],-0.226

# From the supplement of paper PMC8728848
